# GLP1R cytotox – cytotoxicity counter-screen for GLP-1 receptor inverse agonists; HEK293 cAMP-luciferase reporter cells, luminescence, 24 h; Potency, µM (highest dose often 38.3 µM), actives largely listed as inhibitors; AID 624418; hit rate 0.13% among 410,000;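 note: loss of luciferase light is scored as toxicity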
#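 Quantitative HTS format, 1536 wells, 200 cells/uL seeded. Compounds: 23 nL, 24 h, 37 °C. Detection: luciferase reagent, luminescence at 12 min RT; decreased signal taken as cytotoxic.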
# GLP1R inv ag – GLP-1 receptor (human) inverse agonism; P43220; HEK293 GLP-1R CRE-luciferase, luminescence, 24 h; GLP-1R form is constitutively active; Potency, µM (highest dose often 38.3 µM), usual class: inhibitors; hit rate 1.6% among 410,000; AID 624417; note: nearly all actives have a fitted effect of over 55% in size
#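 Inverse agonism was detected as reduced cAMP-driven luciferase luminescence after 24 h compound treatment. The cells were HEK293 clones expressing constitutively active human GLP-1R with the reporter. Reporter-only and GPR119 cell lines served as counterscreen controls.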
# TSHR antagonist – blocks TSH signaling through the human TSH receptor; P16473; TSHR-expressing cells, TSH-stimulated cAMP HTRF, 2 h; hits give low values; activity change, negative = inhibition, % at 11.5 µM; hit rate 0.2% among 330,000; AID 504810;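 active = activity change below a set negative limit, meaning inhibition stronger than a set level, cut at about -70% in these data; inconclusive = activity change between two set negative limits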
# Target sequence (P16473 whole entry, looked up): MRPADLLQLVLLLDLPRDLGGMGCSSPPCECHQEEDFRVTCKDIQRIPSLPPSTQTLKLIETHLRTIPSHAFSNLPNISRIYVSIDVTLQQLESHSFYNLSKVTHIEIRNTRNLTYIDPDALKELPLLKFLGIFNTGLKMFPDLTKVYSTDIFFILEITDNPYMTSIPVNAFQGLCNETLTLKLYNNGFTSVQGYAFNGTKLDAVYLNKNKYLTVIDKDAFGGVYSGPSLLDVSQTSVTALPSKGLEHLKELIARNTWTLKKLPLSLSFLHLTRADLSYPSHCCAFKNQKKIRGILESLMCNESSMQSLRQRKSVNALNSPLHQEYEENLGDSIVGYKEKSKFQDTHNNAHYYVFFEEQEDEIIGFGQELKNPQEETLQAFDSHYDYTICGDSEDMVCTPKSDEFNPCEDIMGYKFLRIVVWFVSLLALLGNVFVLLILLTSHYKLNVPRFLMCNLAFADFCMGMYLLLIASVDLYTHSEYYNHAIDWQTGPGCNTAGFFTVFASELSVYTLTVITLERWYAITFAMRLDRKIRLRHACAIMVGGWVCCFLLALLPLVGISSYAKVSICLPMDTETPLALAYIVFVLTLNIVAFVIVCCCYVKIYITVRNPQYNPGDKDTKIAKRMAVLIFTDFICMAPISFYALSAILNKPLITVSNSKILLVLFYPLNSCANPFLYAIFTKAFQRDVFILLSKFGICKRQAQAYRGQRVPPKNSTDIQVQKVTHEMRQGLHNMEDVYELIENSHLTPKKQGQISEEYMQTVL
#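 Freshly harvested TSHR cells receive pin-tooled compound, then EC80 TSH at 4nM final. After 2 hours at 37 deg C, antibody in lysis buffer and cAMP-d2 are added; 30 minutes at ambient temperature precede the HTRF read.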
# PTHR1 ag – PTHR1 (human) receptor agonism; Q03431; HEK293 GP2 PTHR1 cells, GloSensor cAMP luminescence, 1 h; Potency, µM (series often up to 115 µM), actives largely listed as activators; hit rate 0.075% among 410,000; AID 743266; note: nearly all actives have a fitted effect of over 55% in size
#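 HEK-293-derived GP2 cells expressing PTHR1 and a GloSensor cAMP reporter, 3,000/well, plated overnight, given luciferin plus IBMX (each 0.5 mM as added) for 1 h at 37 °C, then compound for 1 h at 37 °C. Luminescence was read after 15 min at room temperature.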
# GLP1R ag – GLP-1 receptor (human) agonism; HEK293 GLP-1R CRE-luciferase, luminescence, 4-6 h; cells express a hypersensitive GLP-1R form; AID 624172; hit rate 0.007% among 380,000; P43220; Potency, µM (highest dose often 45.6 µM), actives largely listed as activators
# Hits are given with their value; – = inactive; ? = inconclusive; · = no result shown. Hits are enriched below; roughly 1.8% of the tested compounds scored in any of these assays. Unless noted, calls come from the whole dose curve; as a rule, active = well fitted curve in the direction sought with a large enough effect; inconclusive = small, poorly fitted or top-dose-only effect, or another doubt; inactive = no such curve, though single readings can be large; an effect the other way counts as inactive or inconclusive.
SMILES,GLP1R cytotox,GLP1R inv ag,TSHR antagonist,PTHR1 ag,GLP1R ag
Cc1cccc(NCc2ccccc2OCc2ccccc2F)c1,–,10µM,–,–,–
COc1ccc(C(CNC(=O)c2ccc(S(=O)(=O)N(C)C)cc2)N(C)C)cc1 (centres undefined),–,–,–,–,–
Cc1ccc(NC(=S)NCc2ccc3[nH]c4c(c3c2)CCCC4)cc1,?,13µM,–,–,–
COc1ccc(CCNC(=O)CCCn2c(=O)c3ccccc3n(CC(=O)Nc3cccc(C)c3)c2=O)cc1OC,–,–,·,–,–
CCc1ccccc1NC(=O)c1ncoc1-c1ccco1,–,–,·,–,·
COc1ccc(-c2cc3c(=O)n(CC(=O)Nc4ccc(Cl)cc4)nc(C)n3n2)cc1,–,–,–,–,–
COc1cc(Cn2c(=O)sc3ccccc32)ccc1OCCC(C)C,–,10µM,·,–,·
CCCC(=O)Nc1nc2c(s1)CC(C(C)(C)C)CC2 (centres undefined),–,?,·,–,·
COc1ccc(OC)c(CCNC(=O)CCc2cn(Cc3cc(C)ccc3C)c3ccccc23)c1,–,?,·,–,·
COc1cc(OC)cc(C(=O)Nc2ccc3nc(N4CCCCC4)cc(C)c3c2)c1,–,11µM,·,–,·
CN(C)c1nc(N)nc(CSc2nc3cc(Cl)ccc3o2)n1,–,–,–,–,–
COc1ccc(S(=O)(=O)N2CCOCC2)cc1C(=O)Nc1ccc(N2CCCCCC2)cc1,–,10µM,·,–,–
CN(Cc1cnn(-c2ccccc2)c1)C(=O)c1cccc(S(=O)(=O)N(C)c2ccccc2)c1,–,10µM,·,–,–
CN(Cc1ccc(C#CCCO)cc1)CC1CCCN(CCc2ccc(Cl)cc2)C1 (centres undefined),?,?,–,–,–
CCN(CC(=O)NCc1ccc(Cl)cc1)C(=O)CSc1ccc(Br)cc1,–,6.3µM,–,–,–
Cc1cc(C)cc(OCC(O)CN2CCN(Cc3ccc4c(c3)OCO4)CC2)c1 (centres undefined),–,2.2µM,–,–,–
COCCN(C(=O)c1ccccc1F)c1nc(-c2ccc(OC)cc2)cs1,–,10µM,–,–,–
CN(C)S(=O)(=O)c1cccc(NC(=O)C(c2ccccc2)c2ccccc2)c1,–,?,–,–,–
COc1ccccc1CNC(=O)C12CC3CC(CC(C3)C1)C2,–,11µM,–,–,–
COc1ccc(CNC(=O)CCc2ccc(S(=O)(=O)N3CCCCCC3)cc2)cc1,–,–,–,–,–
O=C(c1ccccc1)N(C(=O)c1ccccc1)N1CCCC1,–,10µM,·,–,–
CCOc1ccc(-c2csc(/C(C#N)=C\c3ccc(O)c([N+](=O)[O-])c3)n2)cc1,?,–,-83,–,–
O=C(Cc1ccccc1)Nc1cccc(N2C(=O)C=CC2=O)c1,–,–,-71.3,–,–
CCOc1ccc(CCNC(c2nnc(-c3ccccc3)o2)c2ccccc2Cl)cc1OCC (centres undefined),–,10µM,·,–,·
Cc1ccc(OCCCCCN2CCOCC2)cc1,–,–,–,–,–
SMILES,GLP1R cytotox,GLP1R inv ag,TSHR antagonist,PTHR1 ag,GLP1R ag
CCN(CC)CC1C(=O)N(c2ccc(OC)cc2)C1c1ccccc1 (centres undefined),–,10µM,–,–,–
Cc1ccc(C(OCC(O)CNCc2ccc(F)cc2)c2ccccc2)cc1 (centres undefined),?,5.6µM,–,–,–
CCCCCCSc1ccc(-c2nc3ccc(Cl)cn3c2NCCCC)cc1OC,–,?,-82.7,–,–
Cc1ccc(Nc2c(-c3cccs3)nc3nc(C)cc(C)n23)cc1,–,?,·,–,·
CCOC(=O)c1cc2c(=O)n3ccccc3nc2n(CC2CCCO2)c1=NC(=O)c1cccc(C)c1 (centres undefined),–,–,·,–,·
S=C(c1ccc(-c2ccc(Cl)cc2Cl)o1)N1CCCCC1,–,10µM,–,–,–
COc1cc(OC)cc(C(=O)Nc2ccc(S(=O)(=O)N3CCCCC3c3cccnc3)cc2)c1 (centres undefined),?,7.08µM,·,–,·
CCn1cc2nc(SCc3cccc(C)c3)n(CCc3ccccc3)c(=O)c2n1,–,7.9µM,·,–,·
CCOC(=O)c1ccc(COc2ccc(C(C)C)cc2)o1,–,?,–,–,–
CC(C)Oc1cc(F)ccc1-c1cc(C(=O)Nc2ccccc2)[nH]n1,–,11µM,·,–,–
COc1cc(Cl)c(C)cc1NC(=O)c1cc2c(=O)oc3ccccc3c2s1,–,–,·,–,–
COCCNC(=S)N/N=C(\C)c1ccc(O)cc1,?,–,–,–,–
CC(C)N(CC#CCC(O)(c1ccccc1)c1ccccc1)CCO,–,10µM,–,–,–
CCOC(=O)Nc1ccc2c(c1)C(=NO)c1ccccc1-2,–,?,·,–,–
Cc1ccc2c(c1)C(=O)C(=O)N2Cc1ccc(OC(C)C)cc1,?,1.1µM,·,–,·
CC(C)c1ccc(NC(=O)c2ccc(CN3CC(=O)N4CCCCC4C3=O)cc2)cc1 (centres undefined),–,–,·,–,·
Cc1ccc([C@@H]2CC=C(C(=O)O)[C@H](c3ccc(Cl)cc3)N2S(=O)(=O)c2ccc(C)cc2)cc1,–,?,–,–,–
COc1ccc(C(=O)NN/C(C)=C/C(=O)C(F)(F)C(F)(F)C(F)(F)F)cc1,–,5µM,–,–,–
Cc1ccc(NC(=O)c2ccc3oc(=O)c(S(=O)(=O)c4ccccc4)cc3c2)cc1C,–,–,·,–,·
Cc1cc([N+](=O)[O-])c2ccccc2c1NS(=O)(=O)c1ccccc1,–,10µM,·,–,–
COc1cccc(NC(=O)c2cc3c(-c4ccc(Cl)cc4)nn(C)c3s2)c1,–,–,·,–,·
CC1CN(c2nc3ccccc3nc2SCC(=O)Nc2cccc(C(F)(F)F)c2)CC(C)O1 (centres undefined),?,11µM,·,–,–
Cc1c(C(N)=O)nnn1-c1ccc(Br)cc1,–,–,·,–,·
O=C(COc1ccccc1-c1nc(-c2ccccc2)no1)Nc1cccc([N+](=O)[O-])c1,–,–,·,–,·
CCC(C)N(C)Cc1cccc(C2(O)CCN(S(=O)(=O)c3ccc(F)c(C)c3)CC2)c1 (centres undefined),?,2.5µM,–,–,–
COc1ccc(OCCn2nnc3sc4c(c3c2=O)CCC(C(C)(C)C)C4)cc1 (centres undefined),–,–,·,–,·
Cc1ccc(S(=O)(=O)n2nc(-c3ccco3)nc2NCc2ccccc2Cl)cc1,–,?,·,–,·

# Screens deposited in PubChem BioAssay by National Center for Advancing Translational Sciences (NCATS).
